Measurements from PubChem BioAssay (Tox21).
Values joined by “and” are separate entries in the source; they are usually repeats but may differ in a detail not shown here. Equal values may be shown once. Values without a mark were called inactive. Results filed as inconclusive are left out. Entries that show only a call come without a potency. Active and inactive are the calls of the source. Unless noted, calls follow the shape of the dose curve; as a rule, active = well fitted curve in the direction sought with a large enough effect in the repeat runs; inconclusive = weak or mixed curves; inactive = no such curve, though single readings can be large; an effect the other way counts as inactive or inconclusive.

What was measured:
[1] = qHTS assay to identify small molecule agonists of the hypoxia (HIF-1) signaling pathway - cell viability counter screen (AID 1224844; calls by dose curve; also: nearly all actives have a fitted effect of over 50% in size)
Outline: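 HRE-bla ME-180; 0.5% dFBS; cpd 17 h, 37C, 5% CO2; CellTiter-Glo lum., 30 min RT, post-FRET read, same wells.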

[2] = qHTS assay to identify small molecule agonists of H2AX (AID 1224845; active = well fitted activation curve with a large enough effect in the signal ratio in the repeat runs, not every such curve was filed as active; the % refers to the signal ratio)
Outline: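 Wild-type CHO-K1 cells, plated overnight, exposed 3hr at 37C to 15 concentrations (0.76% DMSO final). Lysed, then HTRF anti-pH2AX (S139) cryptate and anti-H2AX-d2 antibodies, 24 hr room temperature; 665/620 nm emission read.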

[3] = qHTS assay to identify small molecule agonists of H2AX - cell viability counter screen (AID 1224847; calls by dose curve; also: top concentration of the series differs between compounds; nearly all actives have a fitted effect of over 30% in size)
Outline: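 Quantitative HTS viability measurement: CHO-K1 wild-type cells in serum (10% FBS) medium, short 3 hr drug exposure at 37C with 0.76% DMSO, CellTiter-Glo luminescent detection.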

[4] = qHTS RealTime-Glo MT Cell Viability Assay in HEK293 cells - 32 hour (AID 1224868); also: top concentration of the series differs between compounds; nearly all actives have a fitted effect of over 50% in size
Outline: (§1)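 HEK293 cells seeded with NanoLuc/prosubstrate reagent, rested 5 h at 37 C, then dosed and kept at 37 C up to 40 h. Nonlytic real-time luminescence from viable cells read at 0, 8, 16, 24, 32 and 40 h.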

[5] = A CellTox Green Cytotoxicity Assay to monitor cytotoxicity in HEK293 cells - 0 hour (AID 1224869); also: nearly all actives have a fitted effect of over 50% in size
Outline: (§2)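 Tox21 screen in HEK293: membrane-impermeant cyanine dye fluoresces on binding dead-cell DNA; compound pinned 5 h post-seeding, plates held at 37 C, signal read repeatedly through 40 h.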

[6] = A CellTox Green Cytotoxicity Assay to monitor cytotoxicity in HEK293 cells - 40 hour (AID 1224871); also: nearly all actives have a fitted effect of over 45% in size; also: potency is read from the fitted curve at half-maximal effect
Outline: as §2

[7] = qHTS RealTime-Glo MT Cell Viability Assay in HEK293 cells - 16 hour (AID 1224872); also: top concentration of the series differs between compounds; nearly all actives have a fitted effect of over 50% in size
Outline: as §1

[8] = qHTS RealTime-Glo MT Cell Viability Assay in HepG2 cells - 8 hour (AID 1224873); also: nearly all actives have a fitted effect of over 55% in size
Outline: (§3)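 HepG2 cells (600/well) mixed with RealTime-Glo MT reagent, settled 5 h at 37 C/5% CO2 before compound addition. Nonlytic NanoLuc luminescence from viable-cell prosubstrate reduction read repeatedly during 40 h treatment at 37 C.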

[9] = A CellTox Green Cytotoxicity Assay to monitor cytotoxicity in HEK293 cells - 24 hour (AID 1224875); also: series mostly up to about 77 µM; nearly all actives have a fitted effect of over 45% in size
Outline: as §2

[10] = A CellTox Green Cytotoxicity Assay to monitor cytotoxicity in HepG2 cells - 16 hour (AID 1224876); also: nearly all actives have a fitted effect of over 45% in size
Outline: (§4)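 Measurements at 0, 8, 16, 24, 32 and 40 h of treatment captured CellTox Green fluorescence in HepG2 cells that had been co-plated with reagent and preincubated 5 h at 37 C/5% CO2.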

[11] = qHTS RealTime-Glo MT Cell Viability Assay in HepG2 cells - 32 hour (AID 1224877); also: nearly all actives have a fitted effect of over 55% in size
Outline: (§5)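 HepG2 cells (600/well) were dispensed with RealTime-Glo reagents, incubated 5 h at 37 °C, then treated with compounds in DMSO for up to 40 h. Nonlytic NanoLuc luminescence reflecting viable cells was read at each stated time point.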

[12] = A CellTox Green Cytotoxicity Assay to monitor cytotoxicity in HepG2 cells - 24 hour (AID 1224878); also: nearly all actives have a fitted effect of over 45% in size
Outline: as §4

[13] = A CellTox Green Cytotoxicity Assay to monitor cytotoxicity in HepG2 cells - 40 hour (AID 1224879); also: nearly all actives have a fitted effect of over 40% in size
Outline: as §4

[14] = qHTS RealTime-Glo MT Cell Viability Assay in HEK293 cells - 0 hour (AID 1224880)
Outline: (§6)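 HEK293 + NanoLuc + prosubstrate, 600 cells/well; 5 h, 37 C/5% CO2; compound 23 nL in DMSO by pintool; 37 C; luminescence read at 0, 8, 16, 24, 32 and 40 h time points.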

[15] = qHTS assay to identify small molecule antagonists of the estrogen related receptor (ERR) signaling pathway from Tox21 library (AID 1224848); also: nearly all actives have a fitted effect of over 50% in size
Outline: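 Quantitative high-throughput format: ERR reporter cells (2,000/well) pre-incubated 6 h, treated 18 h at 37 C with compounds in DMSO alongside positive and negative controls, then read by ONE-Glo luminescence.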

[16] = qHTS assay to identify small molecule agonists of the estrogen related receptor (ERR) signaling pathway from Tox21 library (AID 1224849; calls by dose curve; also: nearly all actives have a fitted effect of over 15% in size)
Outline: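 Tox21 compounds tested for ERR agonism in an NTP reporter cell line: 18 h treatment at 37 C, then ONE-Glo luminescence.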

[17] = qHTS RealTime-Glo MT Cell Viability Assay in HepG2 cells - 40 hour (AID 1224870); also: nearly all actives have a fitted effect of over 50% in size
Outline: as §3

[18] = qHTS assay to identify small molecule agonists of the hypoxia (HIF-1) signaling pathway (AID 1224846; active = well fitted activation curve with a large enough effect in the signal ratio in the repeat runs, not every such curve was filed as active; the % refers to the signal ratio)
Outline: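 Reporter induction in HRE-bla ME-180 cells is taken as agonism: cells sit 5 hrs after plating, receive compounds or DMSO only, incubate 17 hrs at 37C under 5% CO2, and are loaded with CCF4-AM for beta-lactamase FRET measurement.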

[19] = qHTS RealTime-Glo MT Cell Viability Assay in HEK293 cells - 40 hour (AID 1224874); conditions: RealTime-Glo luminescence; max response: active compounds read low; also: nearly all actives have a fitted effect of over 50% in size
Outline: as §6

[20] = qHTS RealTime-Glo MT Cell Viability Assay in HepG2 cells - 24 hour (AID 1224867); also: nearly all actives have a fitted effect of over 50% in size
Outline: as §5

## O=c1[nH]cnc2[nH]ncc12
[1]
  outcome: inactive
[2]
  outcome: inactive
[3]
  outcome: inactive
[4]
  Potency: inactive
[5]
  outcome: inactive
[6]
  Potency: inactive
[7]
  Potency: inactive
[8]
  Potency: inactive
[9]
  Potency: inactive
[10]
  outcome: inactive
[11]
  outcome: inactive
[12]
  Potency: inactive
[13]
  Potency: inactive
[14]
  outcome: inactive

## CC(C)(Oc1ccc(CCNC(=O)c2ccc(Cl)cc2)cc1)C(=O)O
[1]
  outcome: inactive
[2]
  outcome: inactive
[3]
  outcome: inactive
[15]
  outcome: inactive
[16]
  outcome: inactive
[4]
  Potency: inactive
[5]
  outcome: inactive
[17]
  outcome: inactive
[6]
  Potency: inactive
[7]
  Potency: inactive
[9]
  Potency: inactive
[11]
  outcome: inactive
[12]
  Potency: inactive
[13]
  Potency: inactive
[14]
  outcome: inactive

## CC(=O)OCCOC(C)=O
[1]
  outcome: inactive
[2]
  outcome: inactive
[18]
  outcome: inactive
[3]
  outcome: inactive
[4]
  Potency: inactive
[5]
  outcome: inactive
[17]
  outcome: inactive
[6]
  Potency: inactive
[7]
  Potency: inactive
[19]
  max response: -0.882% and 2.01%
[9]
  Potency: inactive
[10]
  outcome: inactive
[11]
  outcome: inactive
[12]
  Potency: inactive
[13]
  Potency: inactive
[14]
  outcome: inactive

## COc1cc(OC)c(C(=O)CCCN2CCCC2)c(OC)c1
[1]
  outcome: inactive
[2]
  outcome: inactive
[3]
  outcome: inactive
[4]
  Potency: inactive
[5]
  outcome: inactive
[17]
  outcome: inactive
[6]
  Potency: inactive
[7]
  Potency: inactive
[19]
  max response: -11.2% and -1.98%
[9]
  Potency: inactive
[10]
  outcome: inactive
[11]
  outcome: inactive
[12]
  Potency: inactive
[13]
  Potency: inactive
[14]
  outcome: inactive

## c1ccc2c(c1)Cc1ccccc1-2
[1]
  outcome: inactive
[2]
  outcome: inactive
[18]
  outcome: inactive
[3]
  outcome: inactive
[4]
  Potency: inactive
[5]
  outcome: inactive
[17]
  outcome: inactive
[6]
  Potency: 39.5 µM (active) and 54.9 µM (active)
[7]
  Potency: inactive
[8]
  Potency: inactive
[11]
  outcome: inactive
[12]
  Potency: inactive
[13]
  Potency: inactive
[14]
  outcome: inactive

## CN(C)CCOC(=O)COc1ccc(Cl)cc1
[1]
  outcome: inactive
[2]
  outcome: inactive
[3]
  outcome: inactive
[15]
  outcome: inactive
[16]
  outcome: inactive
[20]
  Potency: inactive
[4]
  Potency: inactive
[5]
  outcome: inactive
[17]
  outcome: inactive
[6]
  Potency: inactive
[7]
  Potency: inactive
[9]
  Potency: inactive
[11]
  outcome: inactive
[12]
  Potency: inactive
[13]
  Potency: inactive
[14]
  outcome: inactive

## CCOC(=O)c1ccc(N)cc1
[1]
  outcome: inactive
[2]
  outcome: inactive
[3]
  outcome: inactive
[20]
  Potency: inactive
[4]
  Potency: inactive
[5]
  outcome: inactive
[17]
  outcome: inactive
[6]
  Potency: inactive
[7]
  Potency: inactive
[8]
  Potency: inactive
[19]
  max response: -17.4%
[9]
  Potency: inactive
[11]
  outcome: inactive
[12]
  Potency: inactive
[13]
  Potency: inactive
[14]
  outcome: inactive

## C=CCc1ccc(OC)c(OC)c1
[1]
  outcome: inactive
[2]
  outcome: inactive
[18]
  outcome: inactive
[3]
  outcome: inactive
[4]
  Potency: inactive
[5]
  outcome: inactive
[6]
  Potency: inactive
[7]
  Potency: inactive
[19]
  max response: 0.535% and 0.477%
[9]
  Potency: inactive
[11]
  outcome: inactive
[12]
  Potency: inactive
[13]
  Potency: inactive
[14]
  outcome: inactive

## CN1C(=O)CC[C@H]1c1cccnc1
[1]
  outcome: inactive
[2]
  outcome: inactive
[3]
  outcome: inactive
[20]
  Potency: inactive
[4]
  Potency: inactive
[5]
  outcome: inactive
[6]
  Potency: inactive
[7]
  Potency: inactive
[8]
  Potency: inactive
[9]
  Potency: inactive
[10]
  outcome: inactive
[11]
  outcome: inactive
[12]
  Potency: inactive
[13]
  Potency: inactive
[14]
  outcome: inactive

## COc1ccc(C)cc1N
[1]
  outcome: inactive
[2]
  outcome: inactive
[18]
  outcome: inactive
[3]
  outcome: inactive
[4]
  Potency: inactive
[5]
  outcome: inactive
[6]
  Potency: inactive
[7]
  Potency: inactive
[9]
  Potency: inactive
[10]
  outcome: inactive
[11]
  outcome: inactive
[12]
  Potency: inactive
[13]
  Potency: inactive
[14]
  outcome: inactive

## CNC(=O)Oc1ccc2c(c1)[C@]1(C)CCN(C)[C@@H]1N2C
[1]
  outcome: inactive
[2]
  outcome: inactive
[3]
  outcome: inactive
[20]
  Potency: inactive
[4]
  Potency: inactive
[5]
  outcome: inactive
[17]
  outcome: inactive
[6]
  Potency: inactive
[7]
  Potency: inactive
[8]
  Potency: inactive
[19]
  max response: 4.52% and 8.75%
[9]
  Potency: inactive
[10]
  outcome: inactive
[11]
  outcome: inactive
[12]
  Potency: inactive
[13]
  Potency: inactive
[14]
  outcome: inactive

## CC(C)(C)c1cc(Cc2cc(C(C)(C)C)c(O)c(C(C)(C)C)c2)cc(C(C)(C)C)c1O
[1]
  outcome: inactive
[2]
  outcome: inactive
[18]
  outcome: inactive
[3]
  outcome: inactive
[4]
  Potency: inactive
[5]
  outcome: inactive
[6]
  Potency: inactive
[7]
  Potency: inactive
[8]
  Potency: inactive
[19]
  max response: 3.98% and -14.3%
[9]
  Potency: inactive
[11]
  outcome: inactive
[12]
  Potency: inactive
[13]
  Potency: inactive
[14]
  outcome: inactive

## CC1(C)S[C@@H]2[C@H](NC(=O)COc3ccccc3)C(=O)N2[C@H]1C(=O)O
[1]
  outcome: inactive
[2]
  outcome: inactive
[3]
  outcome: inactive
[15]
  outcome: inactive
[16]
  outcome: inactive
[4]
  Potency: inactive
[5]
  outcome: inactive
[17]
  outcome: inactive
[6]
  Potency: inactive
[7]
  Potency: inactive
[8]
  Potency: inactive
[9]
  Potency: inactive
[10]
  outcome: inactive
[11]
  outcome: inactive
[12]
  Potency: inactive
[13]
  Potency: inactive
[14]
  outcome: inactive

## C[C@]12CCC(=O)C=C1CC[C@@H]1[C@@H]2[C@@H](O)C[C@@]2(C)[C@H]1CC[C@]2(O)C(=O)CO
[1]
  outcome: inactive
[2]
  outcome: inactive
[3]
  outcome: inactive
[5]
  outcome: inactive
[6]
  Potency: inactive
[9]
  Potency: inactive
[10]
  outcome: inactive
[12]
  Potency: inactive
[13]
  Potency: inactive
